This is part of a sample that, as a whole, favours compounds with a hit. Of some 83,000 tested, about 20% had one in any assay.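 Assay: single dose, 48 h. Readout: percent growth (0 = no net growth; negative = cell death). Active: <10.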 Unmarked numbers belong to inactive results. Activity calls are given as the source filed them.
Columns and labels:
Assay in all cases: NCI-60 one-dose screen, 48 h (100 = growth as untreated, 0 = no growth, -100 = all killed)
Settings in all cases: 10 µM unless noted
T-47D breast = tested on: T-47D breast
BT-549 breast = tested on: BT-549 breast
MDA-MB-435 melanoma = tested on: MDA-MB-435 melanoma
SW-620 colon = tested on: SW-620 colon
MCF7 breast = tested on: MCF7 breast
HCT-116 colon = tested on: HCT-116 colon
HCC-2998 colon = tested on: HCC-2998 colon
KM12 colon = tested on: KM12 colon

SMILES	growth (T-47D breast)	growth (BT-549 breast)	growth (MDA-MB-435 melanoma)	growth (SW-620 colon)	growth (MCF7 breast)	growth (HCT-116 colon)	growth (HCC-2998 colon)	growth (KM12 colon)
COc1cc(C2Cc3ncccc3-c3[nH]c(=O)c4cccnc4c32)cc(OC)c1OC (stereo unspecified)	45.6%	40.6%	-50.3% (active)	26.7%	16%	13.8%	25.1%	23%
Nc1c(C(=O)O)cc(Cl)cc1[N+](=O)[O-]	95.6%	109%	105%	99.5%	95.2%	94.6%	95.1%	105%
COC(=O)C1=C(C(=O)Nc2cccnc2)C2OC1(C(Cc1ccccc1)Oc1ccccc1)C1OC21 (stereo unspecified)	-46.7% (active)	61.5%	77.8%	-64.9% (active)	24.9%	-46.3% (active)	105%	96.8%
CC[C@@H](c1ccc2cc(OC)ccc2c1)C(C)(C)C(=O)F	118%	19.9%	102%	94.6%	108%	85.6%	55.1%	107%
CC(=O)c1cc(-c2ccccc2N)n(-c2ccc3c(c2)OCO3)c1C	71%	1.13% (active)	-43.6% (active)	29.2%	14.8%	6.22% (active)	15.8%	5.16% (active)
CCn1cc(CNc2ccc(C(=O)Nc3cc4cc(OC)c(OC)cc4c(C)n3)cc2)c(C)n1	-15.4% (active)	-4.64% (active)	48.4%	59.9%	30%	25.4%	62.2%	23%
Cn1c(=O)c2c(c3ccccc31)OC(N)=C(C#N)C21C(=O)c2ccccc2C1=O	96.3%	87.2%	98.4%	82.3%	90%	92.2%	101%	95.2%
COc1cc(C2=NN(C(C)=O)C(c3ccc(N(C)C)cc3)C2)cc(OC)c1OC (stereo unspecified)	86.6%	94.4%	94.9%	94.9%	93.1%	86.9%	102%	95.4%
CCN1C(=O)N(CC)C2C1NN=c1s/c(=C\c3cc4ccccc4[nH]3)c(=O)n12 (stereo unspecified)	2.04% (active)	12.2%	-9.5% (active)	19.8%	3.88% (active)	9.85% (active)	10.3%	10.3%
O=C(c1ccc(F)c(Cl)c1)N1c2ccccc2Sc2ccccc21	61%	57.6%	8.14% (active)	33.9%	51.2%	31.4%	62.3%	39.6%
S=c1ssnc1-c1cccs1	92.6%	116%	83.9%	83.7%	91.6%	89.4%	98.4%	92.1%
C/C(C=O)=C\c1ccc2c(c1)OCO2	117%	114%	107%	118%	102%	108%	108%	110%
COc1ccc(C2=C/C(=C\c3ccc(Cl)cc3)C(=O)N2/N=C/c2ccc(Cl)cc2)cc1	82.1%	101%	104%	98.9%	84.5%	109%	108%	90.2%
COc1ccc(Cl)cc1Nc1nc(C(F)(F)F)ccc1C(=O)N/N=C/c1ccccc1Cl	-22.5% (active)	13.3%	26.9%	7.18% (active)	-8.68% (active)	14.2%	-11.2% (active)	7.71% (active)
CCn1cc(C2=C(c3cn(C)c4ncccc34)C(=O)NC2=O)c2cccnc21	29.8%	32.9%	65%	92.4%	38.3%	70.9%	91.4%	46.7%
CC1=C(C(=O)n2c3ccccc3c3ccccc32)C(c2cccc([N+](=O)[O-])c2)C(C(=O)n2c3ccccc3c3ccccc32)=C(C)N1	80.5%	102%	117%	100%	94.8%	91.8%	102%	94.8%

SMILES	growth (T-47D breast)	growth (BT-549 breast)	growth (MDA-MB-435 melanoma)	growth (SW-620 colon)	growth (MCF7 breast)	growth (HCT-116 colon)	growth (HCC-2998 colon)	growth (KM12 colon)
N/C(=N\c1nc2ccccc2s1)NC(=NC1CCCCC1)NC1CCCCC1	13.2%	47.6%	-33.7% (active)	0.593% (active)	-42.4% (active)	0.368% (active)	-88.6% (active)	27.5%
Nc1ncnc2c1c(-c1ccc(Oc3ccccc3)cc1)nn2CC1SSCC1O (stereo unspecified)	7.22% (active)	82%	-0.185% (active)	78.7%	16%	43.8%	80.4%	46.5%
CC/C(Cc1ccccc1)=C(\c1ccc(OCCN2CCCCCC2)cc1)c1ccc(OC(=O)NCc2ccccc2)cc1	40.9%	81.9%	79.6%	64.5%	13.7%	2.8% (active)	65.2%	67.9%
CS(=O)(=O)Nc1cncc(-c2ccc3ncnc(Nc4ccc(F)c(Cl)c4)c3c2)c1	-9.57% (active)	32.4%	49%	43.1%	13.1%	19.6%	66%	59.4%
CCOC(=O)c1c(-c2ccccc2)n2c(=O)cc(C)c3c(O)c(O)cc1c32	55%	89.8%	79.7%	55.4%	29.9%	24.5%	61.3%	64.3%
O=C(Nc1ccccc1O)c1ccccc1Nc1ccnc(C(F)(F)F)c1	88.4%	112%	115%	102%	83.4%	84.2%	107%	102%
CC(C)C[C@@H](C(=O)N[C@H](C(=O)OC1CCCC1)c1ccccc1)[C@H](O)C(=O)NO	36.7%	69.7%	49.4%	49.8%	43.3%	56.7%	94.4%	65.7%
COc1ccc(-c2cc(-c3ccc(OC)cc3)nc(NCCCNc3ccnc4cc(Cl)ccc34)n2)cc1	89.3%	81.2%	-69.9% (active)	-39.7% (active)	-54.2% (active)	-84.9% (active)	-56.4% (active)	44.8%
C[C@H]1[C@H](C)CC[C@]2(C(=O)O)CC[C@]3(C)C(=CC[C@@H]4[C@@]5(C)C[C@@H](Cc6cn([C@@H]7O[C@H](CO)[C@@H](O)[C@H](O)[C@H]7O)nn6)[C@H](O)C(C)(C)[C@@H]5CC[C@]43C)[C@H]12	93.5%	102%	101%	97.6%	92.7%	92%	107%	108%
CC1CN=C(c2cccc(-c3ccc(-c4ccccc4)o3)c2)N1 (stereo unspecified)	-31.8% (active)	50.8%	-75.8% (active)	-40.6% (active)	-57.2% (active)	-67.9% (active)	-65.4% (active)	-8.35% (active)
Cc1ccccc1OCC(O)COc1ccccc1C	88.7%	79.4%	94.6%	103%	90.7%	103%	573%	103%
Cn1c(/C=C/[N+](=O)[O-])cc2ccccc21	37.4%	-43.2% (active)	-21.6% (active)	-70.8% (active)	-50.5% (active)	-74% (active)	-95.1% (active)	-63.8% (active)
O=C(Nc1cccc(NC(=O)C2CCCCC2)c1)c1ccccn1	95.7%	102%	102%	115%	86.4%	93.6%	87.4%	98.6%
CCCCCCNc1nc(NCCCCCC)c2[nH]c(NCCCCCC)nc2n1	33.3%	71.6%	67.5%	16.3%	20.9%	-35% (active)	46.6%	50.8%
O=C(CN1C(=O)NC2NC(=O)NC21)N/N=C/c1ccc(Cl)cc1Cl (stereo unspecified)	110%	98.9%	102%	104%	98%	101%	110%	105%
Cn1cc(-c2ccc3cc(-c4ccc(CC(=O)Nc5cc(C(C)(C)C)on5)cc4)cnc3c2)cn1	34.5%	33%	17.1%	12.8%	40.8%	9.3% (active)	57.8%	9.57% (active)
